Most compounds without a hit are left out; they make up all but 0.9% or so of the library.
CDC25B-CDK2 inh – human CDC25B-CDK2/CyclinA binding inhibition. HTRF CDC25B-CDK2/CyclinA binding, anti-His/anti-Flag; active compounds read high. 0.72% of 94,000 active. AID 1259370. z-score (no concentration beside the values); in the data active means z-score above about 3.2
TAR Tat displ – HIV-1 TAR-Tat binding disruption | HIV-1 TAR RNA, Tat peptide displacement FRET; active compounds read high | z-score (concentration not given with the values) | 0.6% of 100,000 active | AID 1259389; active means z-score of 3 or more in at least 2 runs
A number is an active result; n = inactive; x = not tested or not shown; ! = repeats disagree.

SMILES	CDC25B-CDK2 inh	TAR Tat displ
CCCCCn1c(N)c(C(=O)OC)c2nc3ccccc3nc21	n	n
NC(N)=N/N=C/c1ccc(/C=N/N=C(N)N)cc1	7.6	x
CCc1ccc(-n2c(=O)c(C#N)cc3c(=O)n4ccccc4nc32)cc1	n	n
CNCCc1c[nH]c2ccccc12	n	x
Fc1cccc(CNCCc2c[nH]c3ccccc23)c1	8	n
O=C(NC(OC(NC(=O)C(F)(F)F)C(Cl)(Cl)Cl)C(Cl)(Cl)Cl)C(F)(F)F (stereo not given)	n	x
CC(C)OC(=O)c1sc2nc3c(cc2c1N)CN(C)CC3	n	n
CN1CC=C(c2noc(CCC(=O)N3CCN(c4ccc(Cl)cc4)CC3)n2)CC1	n	n
O=[N+]([O-])c1ccc(O)c([N+](=O)[O-])c1	x	n
[Cl-].[Cl][Pt].[NH2-].[NH2-].c1ccncc1	3.73	x
COC(=O)c1sc2nc3c(cc2c1N)CN(C)CC3	n	n
Cc1ccc2[nH]cc(C(O)CN3CCCCC3)c2c1 (stereo not given)	n	n
Cc1[nH]nc2c1C(c1ccc(OCc3ccc(F)cc3)cc1)SCC(=O)N2 (stereo not given)	n	n
CCn1nc(-c2ccccc2)nc2c(=O)n(C)c(=O)nc1-2	n	n
COc1cc2c(cc1O)CCN[C@@H]2C	x	n
O=C1CCN(C(=O)c2ccco2)CC1	n	n
Cc1nn(-c2ccccc2Cl)c2c1C(c1ccc3c(c1)OCO3)SCC(=O)N2 (stereo not given)	n	n
Cc1c2ccncc2c(C)c2c1[nH]c1ccccc12	4.2	n
c1ccc(-n2cccc2-c2nc(N3CC3)nc(N3CC3)n2)cc1	15.8	x
CC(C)=CCCC1=CC(=O)c2c(O)ccc(O)c2C1=O	x	33.7
CC[C@]1(O)C[C@H]2CN(CCc3c([nH]c4ccccc34)[C@H](C(=O)OC)[C@H]2c2cc3c(cc2OC)N(C=O)[C@H]2[C@@](O)(C(=O)OC)[C@H](OC(C)=O)[C@]4(CC)C=CCN5CC[C@]32[C@@H]54)C1	x	n
CCC(C)C(=O)O[C@H]1[C@H](O)C2C(CN3CC(C)CCC3[C@@]2(C)O)C2C[C@]34O[C@]5(O)C(OC(=O)C(C)(O)C(C)O)CC[C@@]3(C)C5C(OC(C)=O)[C@@H](OC(C)=O)C4[C@@]21O (stereo not given in full)	x	n
C[C@@H]1NCCc2cc(O)c(O)cc21	x	19
CCOC(=O)C12C(=O)Oc3ccc(Br)cc3C1C2(CC)C(=O)c1ccccc1 (stereo not given)	15	n
COc1cc2c(cc1O)C(C)NCC2 (stereo not given)	x	n
SMILES	CDC25B-CDK2 inh	TAR Tat displ
Cc1cccc(CN2CCCN(Cc3ccccc3C)S2(=O)=O)c1	x	n
Cc1nccc2c1[nH]c1ccccc12	n	19
CCCCCCC(C)(C)c1ccc([C@H]2CCC[C@H](O)C2)c(O)c1	x	n
N(=Nc1nn[nH]n1)Nc1nnn[nH]1	n	x
CC1CCN(CC(O)c2c[nH]c3ccccc23)CC1 (stereo not given)	n	n
C=CC[N+]12CN3CN(CN(C3)C1)C2	4.3	x
CC1CCc2nn(CC(=O)N3CCC4(CC3)OCCO4)cc2C1 (stereo not given)	n	x
CC[C@@H](CO)NC(=O)[C@@H]1C=C2c3cccc4[nH]cc(c34)C[C@H]2N(C)C1	4.21	n
CN1CCc2nc(SCc3cccnc3)c(C#N)cc2C1	19	n
c1csc(C2NCc3ccccc3-n3cccc32)c1 (stereo not given)	n	n
Cc1[nH]nc2c1C(c1cccs1)SCC(=O)N2 (stereo not given)	n	n
CCC1(C(=O)c2ccc(Cl)cc2)C2c3cc(Br)ccc3OC(=O)C21C(=O)OC (stereo not given)	n	n
O=C(Nc1ccccc1)Nc1cnns1	20	n
CCOC(=O)C(C)(C)ON1CC1(C(F)(F)F)C(F)(F)F (stereo not given)	n	x
Cc1cc2c(C(C)C)c(O)c(O)c(C=O)c2c(O)c1-c1c(C)cc2c(C(C)C)c(O)c(O)c(C=O)c2c1O	n	26!
CCOc1ccc(C2SCC(=O)Nc3c2c(=O)[nH]n3C2CCOC(C)(C)C2)cc1 (stereo not given)	n	n
CC(C)=CCC[C@]1(C)C=Cc2c(O)c3c(c(CC=C(C)C)c2O1)O[C@]12C(=CC4C[C@@H]1C(C)(C)O[C@@]2(C/C=C(/C)C(=O)O)C4=O)C3=O	x	n
Cc1nn(-c2ccc(Cl)cc2)c2c1C(c1ccc(F)cc1)SCC(=O)N2 (stereo not given)	n	n
CCc1ccc(CN2CCN(Cc3cc(Br)ccc3O)CC2)cc1	n	n
CN1CSC2=C(C#N)C(c3cccc(Br)c3)CC(=O)N2C1 (stereo not given)	5.2	n
O=[N+]([O-])c1cc(O)c(O)c([N+](=O)[O-])c1	n	9.53
COc1ccc(CCNCc2ccc(OC)c(OC)c2)cc1OC	n	n
CCOc1ccc(C2SCC(=O)Nc3n[nH]c(C)c32)cc1OC (stereo not given)	n	n

Source: PubChem
